Screening results: PubChem, National Center for Advancing Translational Sciences (NCATS)
Sampled rows, rich in hits. Any-hit rate of the full collection: about 0.74%.
CCT modulator = changes cytosolic chaperonin activity | hit rate 0.3% among 360,000 | activity change, % (concentration not given with the values), hits read low | purified chaperonin ATPase assay, HTRF ADP detection, 30 min; in the data active means activity change below about -30%; further: on the % scale 0 is the no-effect control and ±100 the full control effect
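First, chaperonin was dispensed at 40 nM or 20 nM final depending on batch activity. Next, compounds were pinned at 76 uM and ATP added at 10 uM. After 30 min at 37 °C, ADP detection reagents ran 30 min at ambient temperature.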
TCR act = activators of T cell receptors; AID 504894; primary human leukocytes, anti-CD3, IL-2 HTRF, 48 h; 330,000 tested, under 10 active; Potency, µM (doses to about 9.22 µM), for the others: top-dose activation of IL-2 secretion, hits mostly activators; active means well fitted activation curve with a large enough effect; further: % of control where 0% means no effect
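Using a-CD3 beads without co-stimulation, primary human leukocytes were exposed to compounds for 48 hr. An HTRF IL-2 kit measured the cytokine, with europium-to-d2 energy transfer producing emission at 665nm upon 320nm excitation.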
TSHR antag = blocks TSH signaling through the human TSH receptor; AID 504810; activity change, negative = inhibition, % at 11.5 µM; hit rate 0.2% among 330,000; P16473; TSHR-expressing cells, TSH-stimulated cAMP HTRF, 2 h; hits give low values;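 active means activity change below a set negative limit, meaning inhibition stronger than a set level, cut at about -70% in these data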; further: on the % scale 0 is the no-effect control and ±100 the full control effect
Target sequence (P16473 whole entry, looked up): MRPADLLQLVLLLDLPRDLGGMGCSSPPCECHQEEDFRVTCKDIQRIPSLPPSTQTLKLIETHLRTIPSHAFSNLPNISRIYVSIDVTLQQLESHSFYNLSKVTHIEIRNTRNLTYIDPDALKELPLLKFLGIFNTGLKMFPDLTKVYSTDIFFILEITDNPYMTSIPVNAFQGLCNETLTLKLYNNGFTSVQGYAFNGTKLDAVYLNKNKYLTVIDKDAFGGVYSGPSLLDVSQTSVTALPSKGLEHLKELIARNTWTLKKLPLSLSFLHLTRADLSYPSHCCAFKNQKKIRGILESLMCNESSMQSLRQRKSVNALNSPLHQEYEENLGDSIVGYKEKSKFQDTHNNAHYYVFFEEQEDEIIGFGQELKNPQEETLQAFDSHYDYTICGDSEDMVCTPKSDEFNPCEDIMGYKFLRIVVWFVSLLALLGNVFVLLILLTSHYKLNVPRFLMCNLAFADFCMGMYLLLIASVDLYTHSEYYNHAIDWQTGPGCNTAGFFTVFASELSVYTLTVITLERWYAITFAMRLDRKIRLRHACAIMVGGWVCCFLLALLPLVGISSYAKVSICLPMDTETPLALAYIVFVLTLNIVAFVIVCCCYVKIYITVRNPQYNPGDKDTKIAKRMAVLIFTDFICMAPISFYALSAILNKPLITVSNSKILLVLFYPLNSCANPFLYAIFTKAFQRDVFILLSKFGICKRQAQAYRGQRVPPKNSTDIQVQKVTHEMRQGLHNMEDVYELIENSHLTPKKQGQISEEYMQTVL
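Antagonism was scored as loss of TSH-driven cAMP in TSHR cells, stimulated with 4nM TSH (EC80) for 2 hours at 37 deg C and detected by homogeneous HTRF competition immunoassay.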
Akt phos inh = inhibitors of Akt phosphorylation; activity change, % for hits at 50 µM; hit rate 0.32% among 360,000; AID 651550; Neuro2A IGF-stimulated pAkt S473 HTRF, 20 min; hits give low values; in the data active means activity change below about -80%; further: on the % scale 0 is the no-effect control and ±100 the full control effect
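Neuro2A cells in DMEM with 0.5% FBS, overnight at 37 deg C, given compound at single 50 µM final, then IGF (6 nM final) for 20 min at 37 deg C. Lysed; phospho-Akt Ser473 by HTRF after 24 h, 665/615 ratio.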
An asterisk follows results filed as active; i = inactive; u = inconclusive; x = no result shown; [ ] = another dose, or the depositor's remark.

SMILES	CCT modulator	TCR act	TSHR antag	Akt phos inh
COc1ccc(NC(=O)c2nc(S(=O)(=O)Cc3cccc(C)c3)ncc2Cl)c(OC)c1	0	-7%	-80*	i
CCN1C(=O)C2(C(C#N)=C(N)Oc3n[nH]c(COC)c32)c2ccccc21 (stereo not given)	3	1%	3	i
Nc1nc(SCC(=O)Nc2cc(Cl)c(Cl)cc2Cl)n[nH]1	-1	1%[46.1 µM]	-74*	i
COc1ccc(C(=O)NC(C)C2CC3CCC2C3)cc1 (stereo not given)	0	-3%	3	i
CC1(C)C2CCC1(C)C(OCCNCCOC(=O)Nc1ccccc1)C2 (stereo not given)	-40*	1%	-4	i
CC(C)(C)c1ccc(-n2nc(C#N)c(Cl)cc2=O)cc1	0	-3%	-80*	i
COc1ccc(C2/C(=C(\O)c3cc(C)ccc3C)C(=O)C(=O)N2CCN(C)C)cc1OC (stereo not given)	-80*	1%	-3	i
CCOC(=O)CSc1nc2cc3c(cc2cc1C#N)OCCO3	-39*	x	-6	i
CCOc1ccccc1N1CC(C(=O)Nc2nccs2)CC1=O (stereo not given)	-2	-1%	-8	-124%*
CCOC(=O)Cn1c(-c2cccnc2Cl)nc2cc(Cl)c(Cl)cc21	1	-4%	-3	i
Cc1cc(NC(=O)C2CCCO2)ccc1Br (stereo not given)	-107*	5%	3	i
CN1CCN(C(=O)C(C(=O)c2ccc(F)cc2)n2ccccc2=O)CC1 (stereo not given)	0	7%	33	-99%*
O=S(=O)(Nc1ccc(F)cc1)c1cccc2nsnc12	1	7%	-9	i
O=C1Nc2ccccc2-n2nnnc2C1N1CCN(c2ccc(F)cc2)CC1 (stereo not given)	x	x	x	i
CCOC(=O)c1c(C)nc(C)c(C(=O)OCC)c1-c1cccnc1	2	3%	-11	i
COC(=O)c1ccc(OC(=O)CN2C(=O)c3ccccc3C2=O)cc1	-2	-4%	-6	i
COc1cccc(C2C(C(=O)c3sc(C)nc3C)=C(O)C(=O)N2CCN2CCOCC2)c1OC (stereo not given)	-4	1%	-8	-122%*
COc1ccccc1N1CCN(S(=O)(=O)/C=C/c2ccccc2)CC1	-1	3%	-16	-126%*
COc1ccc(C(=O)COc2ccccc2N2C(=O)C3C4C=CC(C4)C3C2=O)cc1 (stereo not given)	2	-1%	-7	-139%*
CC(Oc1ccc(Cl)cc1Cl)C(=O)Nc1ccncc1 (stereo not given)	2	-6%	-22	i
Cc1ccc(C(Sc2ccccc2)C(Cn2cncn2)C(=O)c2ccccc2)cc1 (stereo not given)	-2	-14%	51	-104%*
COc1ccc(NC(C)=O)cc1NC(=O)CSc1nnc(C2CCCCC2)n1N	-1	-3%	6	i
CCOc1cccc(-c2nc(C(N)=O)c3[nH]c(=O)n(-c4cccc(Cl)c4)c3n2)c1O	-37*	0%[46.1 µM]	0	i
CCC(=O)N1CCN=C1SCc1ccccc1Cl	-63*	-6%	-6	i
Cc1nn(CC(=O)N2CCc3ccccc3C2)c(C)c1[N+](=O)[O-]	0	1%	-8	i
SMILES	CCT modulator	TCR act	TSHR antag	Akt phos inh
COc1ccc(NS(=O)(=O)c2cccc(NC(=O)C3=NN(c4ccccc4)C(=O)CC3)c2)cc1	-3	2%	-112*	x
COC(=O)c1c(NC(=O)CSc2nnc(C)c(=O)[nH]2)sc(C)c1C	1	-4%	-16	i
O=C1C(Cl)=C(Nc2ccccc2)C(=O)c2ccccc21	-2	5%[46.1 µM]	-3	i
COc1ccccc1N1C(=O)c2cccc3c(Cl)ccc(c23)C1=O	0	-12%	-98*	i
CCOC(=O)Cn1nnc(-c2cc(OC)c(OC)c(OC)c2)n1	0	6%	-8	i
CCc1ccc(NC(=O)CCc2ccc(C)o2)cc1	0	-16%	18	i
Cc1cc(Cl)c2oc(C(=O)N3CCN(C(=O)c4ccco4)CC3)c(C)c2c1	0	-9%	5	i
COC(=O)CSc1ncnc2c1sc1nc(N3CCOCC3)c3c(c12)CCCC3	-2	8%	-12	i
CCN(CC)c1ccc2nc3ccccc3[n+](CC)c2c1	-3	53%	-140*	i
COc1ccc(CC2=CC(=O)c3ccccc3C2=O)cc1	1	1%	-83*	i
CC(=O)Nc1cccc(N)c1	0	7%	10	i
O=C(CSc1ccccn1)Nc1ccccc1F	-2	-7%	1	i
O=C(Nc1nc(-c2ccccc2)cs1)c1ccc(N2CCOCC2)c([N+](=O)[O-])c1	-1	2%[46.1 µM]	-101*	i
O=C(Cn1ncc2c([nH]c3ccccc32)c1=O)Nc1cccnc1	-2	-4%	13	i
CCc1nc2ccc(C(=O)NC3CCN(Cc4ccccc4)CC3)cn2c1N(C)Cc1cc2ccccc2s1	-1	x	x	i
O=C(CCS(=O)(=O)c1ccc(Br)s1)NCc1cccs1	0	6%	6	-82%*
Cc1cc(SCc2ccc([N+](=O)[O-])cc2)nc(=O)[nH]1	-2	-7%	-138*	x
COc1ccccc1NC(=O)CSc1nc(N)c(C#N)cc1C#N	1	10%	7	i
Cc1cc(C(=O)N2CCN(S(C)(=O)=O)CC2)sc1-c1ccccc1	-1	-11%	-13	-82%*
O=C(Nc1ccnc(-c2ccncc2)n1)c1ccc(Cl)cc1	-2	4%	19	i
CC(=O)N1c2ccc(S(=O)(=O)NCCC(=O)Nc3cccc(Cl)c3)cc2CC1C (stereo not given)	0	3%	-126*	i
CCN1CCN(Cc2cc(=O)oc3ccc(Cl)cc23)CC1	0	-27%	-7	i
O=C1CSC(=S)N1Nc1ccccc1	-34*	1%	x	i
COc1ccc(NC(=O)c2cc3c(CO)cnc(C)c3oc2=Nc2cccc(C)c2)c(OC)c1	-37*	6%	-1	i
COc1ccc(CN(C)C[C@@H]2OCc3cnnn3CCCC(=O)N([C@H](C)CO)C[C@H]2C)cc1	-3	x	x	i
SMILES	CCT modulator	TCR act	TSHR antag	Akt phos inh
COc1ccc2[nH]c3c(NCCC4=CCCCC4)ncnc3c2c1	2	3%	-73*	i
CS(=O)(=O)c1ccc2nc(NC(=O)c3ccc(Cl)cc3)sc2c1	-4	4%	9	i
Cc1cccc(CS(=O)(=O)c2ncc(Cl)c(C(=O)Nc3c(C)cccc3C)n2)c1	2	-3%	u	i
COc1ccc(Cl)cc1NC(=O)C1CCN(C(=O)C2CC(=O)N(c3ccc(C)cc3)C2)CC1 (stereo not given)	1	1%	-113*	i
CCN(CC)C(=O)CSc1nc(N)c(C#N)c(-c2cccs2)c1C#N	-2	-4%[46.1 µM]	-1	i
CCOC(=O)c1sc(NCCNc2nc(C)c(C(=O)OCC)s2)nc1C	3	-2%	-2	-112%*
